Source: PubChem BioAssay (several laboratories)
697 NFkB inh = inhibitors of PMA/ionomycin-induced NF-kB reporter, 697 cells, primary screen, B-cell NF-kB inhibitor project, cell-based, luminescence, uHTS. 697 B-cell NF-kB luciferase reporter, 16 h. inhibition, % at 4 µM. actives 0.33% (n = 330,000); in the data active means inhibition above about 35%
Gli-Sufu antag = Gli-Sufu pathway antagonists, primary screen, luciferase luminescence, Sufu-KO-LIGHT cells, uHTS; Sufu-KO-LIGHT fibroblasts, Gli luciferase reporter luminescence; inhibition, % at 5 µM; actives 0.74% (n = 340,000);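 active means inhibition above about 55%, limit read from the data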;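 further: 0% = DMSO-treated cells and 100% = wells with medium but no cells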
aSyn UTR inh = MLPCN primary screen, SNCA 5' untranslated region | alpha-synuclein 5'UTR reporter, inhibitor activity | inhibition, % (tested at 7.5 µM) | actives 0.82% (n = 300,000); in the data active means inhibition above about 60%;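 further: H4 neuroglioblastoma cells stably carrying SNCA 5'UTR luciferase fusion; 0% = DMSO wells and 100% = positive control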
Jurkat NFkB inh = inhibitors of induced NF-kB luciferase reporter, primary screen, TCR NF-kB activation inhibitor project, cell-based, luminescence, uHTS; inhibition, % at 4 µM; actives 0.53% (n = 330,000); AID 435003, 2010; Jurkat, PMA/ionomycin-induced NF-kB luciferase reporter; in the data active means inhibition above about 50%
H9c2 TAG inh = inhibitors of triacylglycerol accumulation, primary screen, cell-based, uHTS, fluorescence, H9c2. actives 0.66% (n = 230,000). H9c2 cells, Nile Red lipid (TAG) fluorescence; cells loaded with 200 µM oleic acid. inhibition, % at 12.5 µM;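 active means pattern-corrected inhibition of lipid staining of at least 50% with the nuclear-stain viability signal not falling by more than 50%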;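 further: 0% = DMSO wells and 100% = triacsin C control wells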
Shn3 inh set2 = reduction of Shn3 3'UTR firefly luciferase signal, primary screen, Schnurri-3 inhibitor project, cell-based, Clone20 osteoblasts, set 2. inhibition, % at 12.5 µM. actives 0.52% (n = 360,000). AID 588674, 2011. Clone20 osteoblast Shn3 3'UTR firefly luciferase, 24 h;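 active means mean inhibition of at least 75% with every replicate also reaching 75%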;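 further: 0% = median of neutral control wells and 100% = pilot-screen positive control compound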
Numbers without * were called inactive; nt = no result shown. An excerpt weighted towards active compounds, which were near 2.3% of everything screened.

SMILES | 697 NFkB inh | Gli-Sufu antag | aSyn UTR inh | Jurkat NFkB inh | H9c2 TAG inh | Shn3 inh set2
C/C(CC(=O)Nc1ccc2c(c1)OCCO2)=N\NC(=O)c1ccccn1 | -5.8 | -3.7 | -142.5 | -3.4 | -5.4 | -33.0
Cc1cc(S(=O)(=O)N2CCN(c3ccccn3)CC2)c(C)cc1Cl | 9.6 | 25.6 | -7.7 | 13.8 | nt | -21.7
Cc1nnc(NC(=O)CN2C(=O)NC3(CCCC3)C2=O)s1 | 9.6 | 1.6 | 1.2 | 6.9 | -22.5 | 0.7
CN(C)CC/C=C1\c2ccc(F)cc2Sc2cc(F)c(Cl)cc21 | -4.3 | 44.6 | 103.4* | -7.7 | 61.4* | 23.4
CCc1c(O)nc(SCC(=O)Nc2ccccc2)n(-c2ccccc2)c1=O | 6.0 | 4.0 | -23.8 | 5.2 | nt | 95.8*
CCOC(=O)c1ccc2nc(NC(=O)c3cccs3)sc2c1 | -200.3 | -11.5 | -105.1 | -60.5 | nt | -39.1
Cc1ccc([C@@H]2C[C@H]3[C@@H](CN2S(=O)(=O)c2ccc(Cl)cc2)C(=O)C[C@@H](c2cccc(Cl)c2)N3S(=O)(=O)c2ccc(C)cc2)cc1 | nt | nt | nt | nt | -10.6 | 45.2
O=C(O)c1ccc(-n2ncc(Cl)c(Cl)c2=O)cc1 | nt | nt | nt | nt | 13.8 | 56.7
C[C@@H]1Cc2c(O)c(O)cc(O)c2C(=O)O1 | 9.3 | 1.2 | 11.2 | 16.9 | nt | 3.9
CCN(c1ccccc1)S(=O)(=O)c1ccc(NC(=O)c2nc(S(C)(=O)=O)ncc2Cl)cc1 | -96.9 | 17.8 | 1.7 | 44.8 | nt | 98.3*
COc1ccccc1N1CCN(C(=O)c2cccc(N3C(=O)NC4CC3(C)Oc3ccccc34)c2)CC1 (stereo not drawn) | 4.0 | -3.0 | 12.7 | -6.7 | -10.3 | -6.7
CC(C)=CCc1cc([C@@H]2COc3c(ccc4c3C=CC(C)(C)O4)C2)c(O)cc1O | -26.3 | 5.3 | 16.8 | 19.6 | nt | 92.0*
COC(=O)Nc1ccc([N+](=O)[O-])cc1OC | 8.3 | -6.8 | -0.8 | 11.1 | 1.0 | -9.5
Cc1nnc(N/N=C/c2ccc(-c3ccc(Br)cc3)o2)n1N | -24.4 | 5.6 | -27.9 | -19.9 | 3.6 | -18.9
CC(C)c1ncc(C(O)c2ccccc2)n1C (stereo not drawn) | -0.4 | -3.9 | -7.3 | 5.1 | -5.0 | -0.4
COc1ccc(-c2nc(-c3cccs3)no2)cc1 | -223.5 | -97.9 | 82.6* | -103.1 | 11.7 | 48.1
COc1ccc(C2SCC(=O)N2C)cc1 (stereo not drawn) | 18.2 | 3.1 | 12.4 | 16.7 | nt | 21.6
CNc1nc(SC)nc2ccccc12 | 10.6 | -5.8 | -5.9 | 8.3 | -16.2 | -0.3
CC(=O)OC[C@]12CC[C@H]3[C@@](C)(CC[C@H]4C(C)(C)CCC[C@]34C)[C@@H]1CC(C1=CC(=O)OC1O)O2 (stereo partly drawn) | nt | nt | nt | nt | nt | 98.1*
Cc1ccc(-n2nc3c(N4CCC(C(=O)NCCc5ccccc5C)CC4)nnc(C)c3c2C)cc1 | 2.8 | 31.9 | 71.7* | 39.4 | nt | 18.1
CCCCC(=O)Nc1sc2c(c1C#N)CC(C)(C)OC2 | -132.8 | -75.5 | -29.3 | -89.7 | nt | -53.7
COc1ccc(C)cc1NC(=O)CNC(c1ccccc1)c1ccc(C)cc1 (stereo not drawn) | -22.8 | 6.3 | 103.5* | 37.1 | nt | 31.9
CS(=O)(=O)c1ncc(Cl)c(C(=O)Nc2ccc(N3CCOCC3)cc2)n1 | -17.3 | 13.6 | -24.4 | 8.8 | nt | 94.2*
CCOc1ccc(C(=O)Oc2ccc(NC(C)=O)cc2)cc1 | 0.4 | nt | 79.9* | -8.3 | nt | nt
CCC(=O)N1CCc2cc(Br)c(S(=O)(=O)CCC(=O)NCCc3ccccc3)cc21 | nt | 6.5 | nt | nt | 1.1 | 6.1
C[C@@H]1CC=C[C@H]2[C@H]1C(=O)N(Cc1ccccc1)[C@H]2c1cccc([N+](=O)[O-])c1 | -32.6 | 9.7 | -7.3 | 8.8 | -24.7 | 86.6*
COc1ccc(Br)cc1C(=O)Nc1cccc(-c2nnc(-c3ccco3)o2)c1 | -20.3 | 71.0* | 5.7 | -25.2 | nt | 62.2
CC(C)c1ccc(/C=C/C2=NNC(=O)CC2)cc1 | -57.9 | -49.4 | 87.4* | -61.3 | 23.9 | 3.7
O=C(N/N=C/c1ccccc1)c1n[nH]c2c1CCCC2 | -119.1 | -100.9 | -87.5 | -45.3 | 2.7 | -22.4
